PubChem BioAssay (Tox21)
Several values for one entry are separate records, joined by “and”; a condition that tells them apart may be missing. Identical values can stand only once. Results filed as inconclusive are left out. Where a call stands in place of a potency, no number is given. The source holds several records for some structures; these can differ, active in one and inactive in another. Activity calls are given as the source filed them. Unless noted, calls come from the whole dose curve; as a rule, active = well fitted curve in the direction sought with a large enough effect in the repeat runs; inconclusive = weak or mixed curves; inactive = no such curve, though single readings can be large; an effect the other way counts as inactive or inconclusive.

Assays:
[1] = biological target: Aryl hydrocarbon receptor (Homo sapiens) (UniProt P35869); test: qHTS assay to identify small molecule that activate the aryl hydrocarbon receptor (AhR) signaling pathway (AID 743085); note: nearly all actives have a fitted effect of over 15% in size; note: potency is the fitted concentration of half-maximal effect;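 for activation: HG2L7.5c1 human HepG2 liver cells with stably integrated DRE-driven firefly reporter; series mostly up to about 70 µM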
Procedure, shortened: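 Stably transfected human liver carcinoma cells (HG2L7.5c1; 20 DRE-firefly luciferase) were incubated 5 h, dosed, and kept 24 h at 37C. Agonism was scored from increased luciferase luminescence.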

[2] = biological target: Peroxisome proliferator-activated receptor gamma (Homo sapiens) (UniProt P37231); test: qHTS assay to identify small molecule agonists of the peroxisome proliferator-activated receptor gamma (PPARg) signaling pathway (AID 743094; active = well fitted activation curve with a large enough effect in the signal ratio in the repeat runs, not every such curve was filed as active; the % refers to the signal ratio)
Procedure, shortened: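 Reporter activation was scored by fluorescence of cleaved LiveBLAzer B/G substrate (1 h, room temperature) in PPARg-bla HEK293H cells previously treated 17 h at 37C with DMSO-dissolved compounds.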

[3] = qHTS assay for small molecule activators of the heat shock response signaling pathway (AID 743210; active = well fitted activation curve with a large enough effect in the signal ratio in the repeat runs, with a control signal flat, not every such curve was filed as active; the % refers to the signal ratio;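 note: HeLa cells with beta-lactamase reporter driven by heat shock elements; series mostly up to about 63 µM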)
Procedure, shortened: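 Beta-lactamase reporter read-out: FRET substrate fluorescence after 2.5 h at RT, following 5 h compound treatment at 37 C of HeLa cells carrying HSE-driven bla reporter; quantitative HTS format.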

[4] = qHTS assay to identify small molecule agonists of the peroxisome proliferator-activated receptor delta (PPARd) signaling pathway - cell viability counter screen (AID 743211); note: nearly all actives have a fitted effect of over 55% in size; note: potency is the fitted concentration of half-maximal effect
Procedure, shortened: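 In the same wells used for beta-lactamase reporter measurement, cytotoxicity is scored by CellTiter-Glo. HEK293H PPARd-bla cells receive compound for 17 h at 37C following a 5 h settling period.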

[5] = biological target: Peroxisome proliferator-activated receptor delta (Homo sapiens) (UniProt Q03181); test: qHTS assay to identify small molecule agonists of the peroxisome proliferator-activated receptor delta (PPARd) signaling pathway (AID 743212; calls by dose curve)
Procedure, shortened: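 Read-out: beta-lactamase FRET fluorescence after 2 h room-temperature incubation with LiveBLAzer B/G substrate. Cells were HEK293H carrying a UAS-bla reporter for PPARd, treated at 37 C with DMSO-dissolved compounds.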

[6] = qHTS assay to identify small molecule antagonists of the peroxisome proliferator-activated receptor delta (PPARd) signaling pathway - cell viability counter screen (AID 743213); note: nearly all actives have a fitted effect of over 50% in size
Procedure, shortened: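 HEK293H cells with the PPARd UAS-bla reporter, co-treated 17 h at 37 C with compounds and L165041 (300 nM final), were lysed with CellTiter-Glo. Luminescence indicated viable cell content.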

[7] = qHTS assay to identify aromatase inhibitors - cell viability counter screen (AID 743084);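 note: cells stimulated with testosterone during compound exposure; nearly all actives have a fitted effect of over 55% in size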; note: potency is the fitted concentration of half-maximal effect
[8] = qHTS assay to identify small molecule that activate the aryl hydrocarbon receptor (AhR) signaling pathway - cell viability counter screen (AID 743086); note: nearly all actives have a fitted effect of over 45% in size; note: potency is the fitted concentration of half-maximal effect
Procedure, shortened: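 HepG2-AhR-luc (HG2L7.5c1) cells, 4000/well, treated 24 h at 37 C with compound; viability measured as CellTiter-Fluor fluorescence after 30 min in the same wells as the luciferase read.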

[9] = qHTS assay to identify small molecule antagonists of the peroxisome proliferator-activated receptor gamma (PPARg) signaling pathway - cell viability counter screen (AID 743194); note: nearly all actives have a fitted effect of over 55% in size
Procedure, shortened: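 Cytotoxicity counter screen in PPARg-bla HEK293H cells, same wells as reporter assay. Compounds plus 50 nM rosiglitazone (final) for 17 h at 37 C, then viability read by CellTiter-Glo luminescence.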

[10] = qHTS assay for small molecule agonists of the antioxidant response element (ARE) signaling pathway (AID 743202; active = well fitted activation curve with a large enough effect in the signal ratio in the repeat runs, not every such curve was filed as active; the % refers to the signal ratio; note: potency is the fitted concentration of half-maximal effect)
Procedure, shortened: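 HepG2 ARE-bla reporter line, 2,000 cells/well; 5 h preincubation 37 C/5% CO2; compound (DMSO) 16 h 37 C; B/G FRET substrate 2 h RT; fluorescence intensity.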

[11] = qHTS assay for small molecule agonists of the antioxidant response element (ARE) signaling pathway - cell viability counter screen (AID 743203; calls by dose curve; note: nearly all actives have a fitted effect of over 55% in size)
Procedure, shortened: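 Viability counter screen: stably transfected ARE-bla HepG2 line, 16 hrs compound exposure at 37C/5% CO2, ATP-based CellTiter-Glo luminescence measured in the reporter wells.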

[12] = qHTS assay for small molecule activators of the heat shock response signaling pathway - cell viability counter screen (AID 743209); note: nearly all actives have a fitted effect of over 50% in size
Procedure, shortened: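 Viability of HSE-bla HeLa cells is measured with CellTiter-Glo in the wells already used for the reporter read. Compound exposure lasts 5 h at 37 C, and luminescence is read after 30 min at room temperature.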

[13] = biological target: Peroxisome proliferator-activated receptor delta (Homo sapiens) (UniProt Q03181); test: qHTS assay to identify small molecule antagonists of the peroxisome proliferator-activated receptor delta (PPARd) signaling pathway (AID 743215; active = well fitted inhibition curve with a large enough effect in the signal ratio in the repeat runs, not every such curve was filed as active; the % refers to the signal ratio;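 note: cells stimulated with agonist L165041 at 300 nM final during compound exposure; series mostly up to about 62 µM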)
Procedure, shortened: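 Plated HEK293H PPARd-bla cells rested 5 h at 37 C and 5% CO2. Compound, then agonist L165041 at 300 nM final, was added; 17 h at 37 C followed. Substrate loading, 2 h room temperature, fluorescence measured.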

[14] = qHTS assay to identify small molecule agonists of the farnesoid-X-receptor (FXR) signaling pathway - cell viability counter screen (AID 743218); note: nearly all actives have a fitted effect of over 45% in size
Procedure, shortened: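 Viability of FXR-bla HEK 293T cells is measured by ATP-based CellTiter-Glo luminescence following 16 h compound treatment at 37 C and a prior 2 h room-temperature beta-lactamase substrate step.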

[15] = qHTS assay to identify small molecule antagonists of the farnesoid-X-receptor (FXR) signaling pathway - cell viability counter screen (AID 743221; active = well fitted cell-killing curve with a large enough effect in the repeat runs, not every such curve was filed as active; note: nearly all actives have a fitted effect of over 50% in size)
Procedure, shortened: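 Here viability was scored by luminescence after CellTiter-Glo addition to wells already read for beta-lactamase. Prior treatment: compound plus CDCA (50 uM final), 16 h, 37 C, HEK 293T FXR-bla cells.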

[16] = biological target: Vitamin D3 receptor (Homo sapiens) (UniProt P11473); test: qHTS assay to identify small molecule agonists of the vitamin D receptor (VDR) signaling pathway (AID 743222; calls by dose curve)
Procedure, shortened: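 Fluorescence from cleaved LiveBLAzer B/G FRET substrate served as readout. VDR-bla cells had been treated 16 h at 37C with test compounds in DMSO, following a 4 h settling period, and substrate was loaded for 2 h at RT.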

[17] = biological target: Vitamin D3 receptor (Homo sapiens) (UniProt P11473); test: qHTS assay to identify small molecule antagonists of the vitamin D receptor (VDR) signaling pathway (AID 743223; active = well fitted inhibition curve with a large enough effect in the signal ratio in the repeat runs, not every such curve was filed as active; the % refers to the signal ratio)
Procedure, shortened: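 Inhibition of agonist-driven VDR signalling is scored in VDR-bla cells: 3 nM final 1alpha,25-dihydroxyvitamin D3 plus compound, 16 h at 37C, then beta-lactamase detection by FRET substrate fluorescence after 2 h.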

[18] = biological target: Peroxisome proliferator-activated receptor gamma (Homo sapiens) (UniProt P37231); test: qHTS assay to identify small molecule antagonists of the peroxisome proliferator-activated receptor gamma (PPARg) signaling pathway (AID 743191; calls by dose curve; note: potency is the fitted concentration of half-maximal effect; nearly all actives have a fitted effect of over 30% in size)
Procedure, shortened: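 GeneBLAzer PPARg UAS-bla HEK293H cells, 5 h post-plating, exposed to compounds 17 h at 37C. LiveBLAzer B/G FRET substrate added for 1 h at room temperature; beta-lactamase reporter read by fluorescence intensity.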

Sequence of Peroxisome proliferator-activated receptor gamma (Homo sapiens) (P37231 whole entry, looked up): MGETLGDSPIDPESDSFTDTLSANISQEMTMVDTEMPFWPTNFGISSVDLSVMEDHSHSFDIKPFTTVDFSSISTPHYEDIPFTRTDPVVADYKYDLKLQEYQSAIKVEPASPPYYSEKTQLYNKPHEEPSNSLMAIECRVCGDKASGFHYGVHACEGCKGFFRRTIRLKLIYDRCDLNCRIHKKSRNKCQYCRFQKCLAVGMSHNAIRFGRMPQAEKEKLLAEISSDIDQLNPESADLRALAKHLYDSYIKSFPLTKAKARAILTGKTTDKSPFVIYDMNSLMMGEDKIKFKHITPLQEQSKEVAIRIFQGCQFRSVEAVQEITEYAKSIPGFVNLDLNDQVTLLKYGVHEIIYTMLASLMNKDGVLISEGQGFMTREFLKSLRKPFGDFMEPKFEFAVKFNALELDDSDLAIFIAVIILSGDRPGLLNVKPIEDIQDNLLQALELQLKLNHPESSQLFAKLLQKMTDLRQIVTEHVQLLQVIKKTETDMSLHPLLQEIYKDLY
Sequence of Peroxisome proliferator-activated receptor delta (Homo sapiens) (Q03181 whole entry, looked up): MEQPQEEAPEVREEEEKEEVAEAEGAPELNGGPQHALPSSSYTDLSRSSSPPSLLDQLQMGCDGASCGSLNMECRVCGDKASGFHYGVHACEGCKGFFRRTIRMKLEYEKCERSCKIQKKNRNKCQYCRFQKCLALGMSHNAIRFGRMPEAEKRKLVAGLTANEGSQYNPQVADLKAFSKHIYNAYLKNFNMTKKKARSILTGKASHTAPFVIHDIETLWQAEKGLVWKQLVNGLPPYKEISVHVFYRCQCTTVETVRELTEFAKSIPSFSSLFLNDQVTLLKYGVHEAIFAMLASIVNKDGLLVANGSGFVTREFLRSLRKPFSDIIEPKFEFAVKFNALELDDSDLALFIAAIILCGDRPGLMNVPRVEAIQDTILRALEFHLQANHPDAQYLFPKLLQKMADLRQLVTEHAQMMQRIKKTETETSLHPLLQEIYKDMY
Sequence of Vitamin D3 receptor (Homo sapiens) (P11473 whole entry, looked up): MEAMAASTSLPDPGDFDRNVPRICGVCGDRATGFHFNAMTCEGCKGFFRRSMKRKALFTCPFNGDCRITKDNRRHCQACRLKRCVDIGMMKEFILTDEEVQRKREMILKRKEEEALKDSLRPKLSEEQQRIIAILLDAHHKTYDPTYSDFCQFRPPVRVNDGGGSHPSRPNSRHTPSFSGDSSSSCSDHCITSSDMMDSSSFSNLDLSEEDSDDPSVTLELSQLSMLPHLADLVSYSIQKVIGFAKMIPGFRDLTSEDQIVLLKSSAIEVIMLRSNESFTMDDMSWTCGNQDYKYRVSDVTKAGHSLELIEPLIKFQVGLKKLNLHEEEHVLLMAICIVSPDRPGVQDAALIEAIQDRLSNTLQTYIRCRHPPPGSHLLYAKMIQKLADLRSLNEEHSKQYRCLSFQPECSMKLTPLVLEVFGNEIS
Sequence of Aryl hydrocarbon receptor (Homo sapiens) (P35869 whole entry, looked up): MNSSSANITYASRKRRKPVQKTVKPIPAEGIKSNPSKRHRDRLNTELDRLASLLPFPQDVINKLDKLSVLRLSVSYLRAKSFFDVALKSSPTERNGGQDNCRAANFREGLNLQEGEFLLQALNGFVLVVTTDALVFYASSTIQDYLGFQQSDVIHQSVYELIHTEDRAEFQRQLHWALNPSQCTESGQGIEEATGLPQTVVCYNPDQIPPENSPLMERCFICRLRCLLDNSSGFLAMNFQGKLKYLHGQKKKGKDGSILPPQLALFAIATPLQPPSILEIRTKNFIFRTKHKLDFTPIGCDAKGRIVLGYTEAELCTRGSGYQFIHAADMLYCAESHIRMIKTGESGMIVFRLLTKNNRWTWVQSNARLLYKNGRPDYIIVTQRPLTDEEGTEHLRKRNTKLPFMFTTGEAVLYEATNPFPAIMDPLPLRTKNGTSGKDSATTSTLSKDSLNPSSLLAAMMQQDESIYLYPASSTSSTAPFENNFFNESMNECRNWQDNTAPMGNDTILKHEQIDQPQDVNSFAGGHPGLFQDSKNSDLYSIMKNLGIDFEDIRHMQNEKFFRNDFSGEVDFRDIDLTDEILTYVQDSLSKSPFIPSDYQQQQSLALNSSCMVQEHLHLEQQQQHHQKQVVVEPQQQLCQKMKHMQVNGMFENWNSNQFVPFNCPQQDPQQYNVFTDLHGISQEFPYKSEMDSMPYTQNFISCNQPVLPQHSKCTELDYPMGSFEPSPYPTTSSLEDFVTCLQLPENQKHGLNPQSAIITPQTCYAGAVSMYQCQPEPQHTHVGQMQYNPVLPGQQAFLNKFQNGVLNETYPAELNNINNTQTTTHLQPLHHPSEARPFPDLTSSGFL

| Compound | Potency [1] | Potency [2] | outcome [3] | Potency [4] | Potency [5] | Potency [6] | Potency [7] | Potency [8] | Potency [9] | Potency [10] | Potency [11] | Potency [12] | Potency [13] | Potency [14] | Potency [15] | Potency [16] | Potency [17] | Potency [18] |
| --- | --- | --- | --- | --- | --- | --- | --- | --- | --- | --- | --- | --- | --- | --- | --- | --- | --- | --- |
| Nc1ccc(O)c([N+](=O)[O-])c1 | 43.3 µM (active) | inactive | inactive | inactive | inactive | inactive |  |  |  |  |  |  |  |  |  |  |  |  |
| CCOC(N)=O |  |  | inactive | inactive | inactive | inactive | inactive | inactive | inactive | inactive | inactive | inactive | inactive | inactive | inactive |  |  |  |
| Nc1ccc(S(N)(=O)=O)cc1 | inactive |  | inactive | inactive |  | inactive | inactive | inactive |  | inactive | inactive | inactive |  | inactive | inactive |  |  |  |
| CC(=O)CC(c1ccccc1)c1c(O)c2ccccc2oc1=O (stereo unspecified) |  |  |  | inactive |  | inactive |  | inactive |  | inactive | inactive | inactive |  | inactive | inactive | inactive | inactive |  |
| COc1ccc2c(c1)c(CC(=O)O)c(C)n2C(=O)c1ccc(Cl)cc1 | inactive |  | inactive | inactive |  | inactive | inactive | inactive |  | inactive | inactive | inactive |  | inactive | inactive |  |  |  |
| CC(C)c1c(C(=O)Nc2ccccc2)c(-c2ccccc2)c(-c2ccc(F)cc2)n1CC[C@@H](O)C[C@@H](O)CC(=O)O |  |  | inactive | inactive |  | inactive | inactive | inactive | inactive | 13.2 µM (active) | inactive | inactive |  | inactive | inactive | inactive | inactive |  |
| CN(C)CCOC(c1ccccc1)c1ccccc1 |  |  | inactive | inactive |  | inactive | inactive | inactive |  | inactive | inactive | inactive |  | inactive | inactive |  |  |  |
| Nc1ccc([N+](=O)[O-])cc1O | 13.7 µM (active) |  | inactive | inactive |  |  | 24.3 µM (active) | 38.6 µM (active) |  |  | inactive | inactive |  |  |  |  |  |  |
| Cc1ccc(S(=O)(=O)O)cc1 |  |  |  | inactive |  | inactive | inactive | inactive | inactive | inactive | inactive | inactive |  | inactive | inactive |  |  |  |
| Cn1c(=O)c2c(ncn2C)n(C)c1=O | inactive |  | inactive | inactive |  | inactive | inactive and 55.1 µM (active) | inactive and 69.4 µM (active) |  | inactive | inactive | inactive |  | inactive | inactive |  |  |  |
| CCCCCCc1ccc(O)cc1O | inactive | inactive | inactive | 43.8 µM (active) and inactive |  | inactive |  | inactive |  | 24.4 µM (active) and 26.6 µM (active) | inactive | inactive |  | inactive | inactive | inactive | inactive | 11.9 µM (active) |
| O=C1NS(=O)(=O)c2ccccc21 |  |  |  | inactive |  | inactive | inactive | inactive | inactive | inactive | inactive | inactive |  | inactive | inactive |  |  |  |
| COc1cccc(O)c1O | 31.8 µM (active) |  |  | inactive | inactive | inactive |  |  | inactive |  | inactive |  | inactive | inactive | inactive |  | inactive |  |
